Results from publication PMC7862700, “An all-to-all approach to the identification of sequence-specific readers for epigenetic DNA modifications on cytosine”.

What was measured:
Assay in all cases: DAPPL (digital affinity profiling via proximity ligation, sequencing); 10 mM Tris-HCl pH 7.5, 50 mM NaCl, 1 mM DTT, 4% glycerol, room temperature, 30 min; GST-TFs on glutathione beads, 16-mer random dsDNA library, 0.1% formaldehyde crosslink after washing; high values mean tight binding
Details in all cases: protein: recombinant; tags: N-terminal GST; dsDNA, one strand shown
ERF = target: T1, ERF (Homo sapiens, UniProt P50548 1-548)
T1 sequence: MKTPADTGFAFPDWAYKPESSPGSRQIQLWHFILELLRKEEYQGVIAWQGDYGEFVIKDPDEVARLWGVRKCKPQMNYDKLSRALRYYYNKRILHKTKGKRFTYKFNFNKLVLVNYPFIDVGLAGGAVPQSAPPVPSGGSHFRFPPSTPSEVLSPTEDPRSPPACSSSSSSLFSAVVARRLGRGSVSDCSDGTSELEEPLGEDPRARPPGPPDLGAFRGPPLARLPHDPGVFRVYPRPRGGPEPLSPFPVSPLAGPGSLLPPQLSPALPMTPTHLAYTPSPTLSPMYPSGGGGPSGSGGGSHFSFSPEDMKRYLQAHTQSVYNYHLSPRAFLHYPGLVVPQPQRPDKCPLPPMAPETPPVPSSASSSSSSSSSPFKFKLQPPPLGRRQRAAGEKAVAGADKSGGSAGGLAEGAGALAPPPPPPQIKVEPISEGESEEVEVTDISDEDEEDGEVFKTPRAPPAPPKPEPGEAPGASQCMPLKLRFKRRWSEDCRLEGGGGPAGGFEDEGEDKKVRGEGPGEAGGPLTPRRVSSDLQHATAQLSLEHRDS
In short: (§1)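 Binding signal is defined as a hexamer's read frequency for one factor over its frequency for the tag-only sample. To obtain reads, GST-fused human transcription factors were expressed in yeast, captured on glutathione beads, barcoded with DNA and pooled with that sample. Pools met 200 nmole of a 16-mer random double-stranded DNA library in Tris/NaCl/DTT/glycerol buffer for 30 min at room temperature before washing, 0.1% formaldehyde crosslinking, proximity ligation (BsaI/T4 ligase, 1 h, 37 °C), PCR and Illumina NextSeq500 sequencing.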

ETV3L = target: T2, ETV3L (Homo sapiens, UniProt Q6ZN32 1-361)
T2 sequence: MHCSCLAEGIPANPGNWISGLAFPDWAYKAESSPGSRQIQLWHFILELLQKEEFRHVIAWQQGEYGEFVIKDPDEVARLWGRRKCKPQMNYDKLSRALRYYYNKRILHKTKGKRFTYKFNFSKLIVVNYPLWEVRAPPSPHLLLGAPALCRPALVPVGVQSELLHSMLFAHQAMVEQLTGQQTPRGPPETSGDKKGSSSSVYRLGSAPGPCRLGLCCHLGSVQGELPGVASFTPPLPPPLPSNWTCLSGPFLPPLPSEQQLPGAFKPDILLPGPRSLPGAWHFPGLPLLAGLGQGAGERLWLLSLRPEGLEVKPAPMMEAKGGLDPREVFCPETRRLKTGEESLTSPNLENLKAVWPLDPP
In short: as §1

ETS2 = target: T3, ETS2 (Homo sapiens, UniProt P15036 1-469)
T3 sequence: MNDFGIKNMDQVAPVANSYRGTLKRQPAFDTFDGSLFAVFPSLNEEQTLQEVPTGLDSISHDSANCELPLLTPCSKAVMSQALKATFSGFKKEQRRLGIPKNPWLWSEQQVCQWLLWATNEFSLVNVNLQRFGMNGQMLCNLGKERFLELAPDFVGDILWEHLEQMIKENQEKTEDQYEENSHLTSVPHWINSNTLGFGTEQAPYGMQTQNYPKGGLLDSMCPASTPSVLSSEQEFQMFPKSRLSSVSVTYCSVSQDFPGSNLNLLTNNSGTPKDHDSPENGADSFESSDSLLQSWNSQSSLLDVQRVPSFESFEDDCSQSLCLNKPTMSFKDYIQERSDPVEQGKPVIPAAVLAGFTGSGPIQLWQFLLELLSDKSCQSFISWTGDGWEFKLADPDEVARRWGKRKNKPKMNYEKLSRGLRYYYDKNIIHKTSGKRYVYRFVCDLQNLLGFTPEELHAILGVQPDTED
In short: as §1

SPDEF = target: T4, SPDEF (Homo sapiens, UniProt O95238 1-335)
T4 sequence: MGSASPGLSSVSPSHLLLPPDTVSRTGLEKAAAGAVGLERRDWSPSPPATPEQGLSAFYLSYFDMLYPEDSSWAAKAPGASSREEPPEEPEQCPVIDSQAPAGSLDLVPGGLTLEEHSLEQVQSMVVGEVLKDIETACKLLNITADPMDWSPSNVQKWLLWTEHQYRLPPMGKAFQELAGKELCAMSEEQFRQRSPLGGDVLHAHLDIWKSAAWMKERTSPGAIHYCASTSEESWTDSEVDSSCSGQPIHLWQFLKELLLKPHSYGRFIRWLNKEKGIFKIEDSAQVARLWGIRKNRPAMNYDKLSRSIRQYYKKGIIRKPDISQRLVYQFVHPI
In short: as §1

ETV7 = target: T5, ETV7 (Homo sapiens, UniProt Q9Y603 1-341)
T5 sequence: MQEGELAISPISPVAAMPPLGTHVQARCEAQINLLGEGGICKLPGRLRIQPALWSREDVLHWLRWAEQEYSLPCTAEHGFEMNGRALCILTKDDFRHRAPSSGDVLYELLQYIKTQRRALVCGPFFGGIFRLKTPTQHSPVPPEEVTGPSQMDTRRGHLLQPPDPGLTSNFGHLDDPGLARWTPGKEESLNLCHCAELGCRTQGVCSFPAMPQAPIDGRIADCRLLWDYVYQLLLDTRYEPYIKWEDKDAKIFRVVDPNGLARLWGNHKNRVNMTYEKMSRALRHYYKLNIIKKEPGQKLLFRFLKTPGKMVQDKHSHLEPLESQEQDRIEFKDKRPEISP
In short: as §1

ELF5 = target: T6, ELF5 (Homo sapiens, UniProt Q9UKW6-2 1-255)
T6 sequence: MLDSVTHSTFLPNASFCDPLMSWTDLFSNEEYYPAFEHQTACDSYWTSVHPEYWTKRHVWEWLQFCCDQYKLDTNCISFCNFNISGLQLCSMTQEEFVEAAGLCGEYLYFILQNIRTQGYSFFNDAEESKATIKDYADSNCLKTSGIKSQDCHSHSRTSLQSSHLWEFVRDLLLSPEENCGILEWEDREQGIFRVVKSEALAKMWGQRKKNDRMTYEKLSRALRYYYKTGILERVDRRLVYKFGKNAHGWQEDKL
In short: as §1

ETV3 = target: T7, ETV3 (Homo sapiens, UniProt P41162-2 1-143)
T7 sequence: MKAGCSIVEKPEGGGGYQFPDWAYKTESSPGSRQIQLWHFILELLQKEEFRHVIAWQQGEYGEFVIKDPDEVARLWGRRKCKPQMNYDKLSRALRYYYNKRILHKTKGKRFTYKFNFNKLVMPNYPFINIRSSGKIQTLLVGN
In short: as §1

ETV6 = ETV6 (Homo sapiens, UniProt P41212 1-452)
In short: as §1

ETV6, sequence (P41212 whole entry): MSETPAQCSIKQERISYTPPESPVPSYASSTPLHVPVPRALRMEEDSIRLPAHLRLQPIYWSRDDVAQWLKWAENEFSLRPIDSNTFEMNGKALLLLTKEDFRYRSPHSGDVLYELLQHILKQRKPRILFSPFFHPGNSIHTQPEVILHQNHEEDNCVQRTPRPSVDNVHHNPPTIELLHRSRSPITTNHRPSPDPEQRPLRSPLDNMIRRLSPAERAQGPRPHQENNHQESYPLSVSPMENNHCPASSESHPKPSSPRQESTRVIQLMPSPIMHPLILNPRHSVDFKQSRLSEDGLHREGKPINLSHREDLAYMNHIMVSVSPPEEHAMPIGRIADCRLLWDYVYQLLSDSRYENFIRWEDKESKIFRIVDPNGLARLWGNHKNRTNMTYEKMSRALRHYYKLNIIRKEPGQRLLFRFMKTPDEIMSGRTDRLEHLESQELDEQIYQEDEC

## CCTCTC
ERF
  binding signal: 1.4 fold enrichment (6-mer frequency, TF over GST control)
ETV3L
  binding signal: 1.41 fold enrichment (6-mer frequency, TF over GST control)
ETS2
  binding signal: 1.34 fold enrichment (6-mer frequency, TF over GST control)
SPDEF
  binding signal: 1.39 fold enrichment (6-mer frequency, TF over GST control)
ETV7
  binding signal: 1.44 fold enrichment (6-mer frequency, TF over GST control)
ELF5
  binding signal: 1.41 fold enrichment (6-mer frequency, TF over GST control)
ETV3
  binding signal: 1.44 fold enrichment (6-mer frequency, TF over GST control)
ETV6
  binding signal: 1.5 fold enrichment (6-mer frequency, TF over GST control)

## AAGAAG
ERF
  binding signal: 1.01 fold enrichment (6-mer frequency, TF over GST control)
ETV3L
  binding signal: 1.04 fold enrichment (6-mer frequency, TF over GST control)
ETS2
  binding signal: 1.04 fold enrichment (6-mer frequency, TF over GST control)
SPDEF
  binding signal: 1.01 fold enrichment (6-mer frequency, TF over GST control)
ETV7
  binding signal: 1.16 fold enrichment (6-mer frequency, TF over GST control)
ELF5
  binding signal: 1.12 fold enrichment (6-mer frequency, TF over GST control)
ETV3
  binding signal: 1.05 fold enrichment (6-mer frequency, TF over GST control)
ETV6
  binding signal: 1.16 fold enrichment (6-mer frequency, TF over GST control)

## TTTCCA
ERF
  binding signal: 1.32 fold enrichment (6-mer frequency, TF over GST control)
ETV3L
  binding signal: 1.41 fold enrichment (6-mer frequency, TF over GST control)
ETS2
  binding signal: 1.38 fold enrichment (6-mer frequency, TF over GST control)
SPDEF
  binding signal: 1.29 fold enrichment (6-mer frequency, TF over GST control)
ETV7
  binding signal: 1.35 fold enrichment (6-mer frequency, TF over GST control)
ELF5
  binding signal: 1.43 fold enrichment (6-mer frequency, TF over GST control)
ETV3
  binding signal: 1.45 fold enrichment (6-mer frequency, TF over GST control)
ETV6
  binding signal: 1.54 fold enrichment (6-mer frequency, TF over GST control)

## CAAACC
ERF
  binding signal: 1.06 fold enrichment (6-mer frequency, TF over GST control)
ETV3L
  binding signal: 1.18 fold enrichment (6-mer frequency, TF over GST control)
ETS2
  binding signal: 1.09 fold enrichment (6-mer frequency, TF over GST control)
SPDEF
  binding signal: 1.11 fold enrichment (6-mer frequency, TF over GST control)
ETV7
  binding signal: 1.02 fold enrichment (6-mer frequency, TF over GST control)
ELF5
  binding signal: 1.02 fold enrichment (6-mer frequency, TF over GST control)
ETV3
  binding signal: 1.11 fold enrichment (6-mer frequency, TF over GST control)
ETV6
  binding signal: 1.1 fold enrichment (6-mer frequency, TF over GST control)

## CCTTCG
ERF
  binding signal: 1.36 fold enrichment (6-mer frequency, TF over GST control)
ETV3L
  binding signal: 1.36 fold enrichment (6-mer frequency, TF over GST control)
ETS2
  binding signal: 1.3 fold enrichment (6-mer frequency, TF over GST control)
SPDEF
  binding signal: 1.33 fold enrichment (6-mer frequency, TF over GST control)
ETV7
  binding signal: 1.38 fold enrichment (6-mer frequency, TF over GST control)
ELF5
  binding signal: 1.24 fold enrichment (6-mer frequency, TF over GST control)
ETV3
  binding signal: 1.12 fold enrichment (6-mer frequency, TF over GST control)
ETV6
  binding signal: 1.31 fold enrichment (6-mer frequency, TF over GST control)

## CACGAA
ERF
  binding signal: 1.18 fold enrichment (6-mer frequency, TF over GST control)
ETV3L
  binding signal: 1.01 fold enrichment (6-mer frequency, TF over GST control)
ETS2
  binding signal: 1.12 fold enrichment (6-mer frequency, TF over GST control)
SPDEF
  binding signal: 1.08 fold enrichment (6-mer frequency, TF over GST control)
ETV7
  binding signal: 1.16 fold enrichment (6-mer frequency, TF over GST control)
ELF5
  binding signal: 1.02 fold enrichment (6-mer frequency, TF over GST control)
ETV3
  binding signal: 1.05 fold enrichment (6-mer frequency, TF over GST control)
ETV6
  binding signal: 1.07 fold enrichment (6-mer frequency, TF over GST control)

## CGCTCC
ERF
  binding signal: 1.31 fold enrichment (6-mer frequency, TF over GST control)
ETV3L
  binding signal: 1.4 fold enrichment (6-mer frequency, TF over GST control)
ETS2
  binding signal: 1.39 fold enrichment (6-mer frequency, TF over GST control)
SPDEF
  binding signal: 1.22 fold enrichment (6-mer frequency, TF over GST control)
ETV7
  binding signal: 1.18 fold enrichment (6-mer frequency, TF over GST control)
ELF5
  binding signal: 1.23 fold enrichment (6-mer frequency, TF over GST control)
ETV3
  binding signal: 1.19 fold enrichment (6-mer frequency, TF over GST control)
ETV6
  binding signal: 1.11 fold enrichment (6-mer frequency, TF over GST control)

## CCACGA
ERF
  binding signal: 1.04 fold enrichment (6-mer frequency, TF over GST control)
ETV3L
  binding signal: 1.09 fold enrichment (6-mer frequency, TF over GST control)
ETS2
  binding signal: 1.08 fold enrichment (6-mer frequency, TF over GST control)
SPDEF
  binding signal: 1.03 fold enrichment (6-mer frequency, TF over GST control)
ETV7
  binding signal: 1.17 fold enrichment (6-mer frequency, TF over GST control)
ELF5
  binding signal: 1.01 fold enrichment (6-mer frequency, TF over GST control)
ETV3
  binding signal: 1.02 fold enrichment (6-mer frequency, TF over GST control)
ETV6
  binding signal: 1.01 fold enrichment (6-mer frequency, TF over GST control)
